Test results published in PubChem BioAssay AID624263 (National Center for Advancing Translational Sciences (NCATS), 2012).
The campaign covered roughly 410,000 compounds. About 820 (0.2%) were called active. Inconclusive results (about 2%) are left out. The call rests on the fitted dose curve; in most records, active means well fitted activation curve with a large enough effect; inconclusive means small, poorly fitted or top-dose-only effect; inactive means flat fitted curve, though single readings scatter; cell line not stated here. The full list was thinned out, with actives kept by preference.

Assay: A Quantitative High throughput Screen to Identify Chemical Modulators of PINK1 Expression; further: nearly all actives have a fitted effect of over 65% in size; on activation (PINK1 increase): % of control where 0% means no effect
Conditions: PINK1 immunofluorescence, high-content cytometry, 24 h; series mostly up to 76.6 µM; activation (PINK1 increase): at the top concentration
Method in brief: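 A stable cell line was treated with compounds at 5 concentrations for 24 hours, with CCCP as control. PINK1 levels and mitochondrial localization were measured by immunofluorescence with mitochondrial, cell and nuclear markers after fixation, read by laser-scanning cytometry.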
Potency means the concentration at half of the fitted maximal effect.

Structure (SMILES)	activation (PINK1 increase)	Potency
Cc1cccc(OCC(O)CN2CCN(S(=O)(=O)c3ccc(C)cc3C)CC2)c1 (stereo not drawn)	0.654% (inactive)	
CN(C)c1ccc(CN2CCOc3ccc(CN4CCC(O)(c5cccnc5)CC4)cc3C2)cc1	-0.177% (inactive)	
COc1ccc(CCNc2ncnc3sc(C(=O)N4CCCC4)c(C)c23)cc1OC	-0.358% (inactive)	
CC(C)(C(=O)NO)c1ccccc1	0.961% (inactive)	
Cc1ccc(NC(=O)CCC(=O)N2CCC(c3ccccc3)=N2)cc1S(=O)(=O)N1CCCCC1		11.2 µM (active)
Cc1nn(Cc2ccc(F)cc2)c(C)c1NC(=O)c1cc(CC(C)C)on1	0.475% (inactive)	
CC(=O)c1ccc(F)c(-c2cc(C)cc3c2OC(CNC(=O)Cc2c[nH]c4ccccc24)C3)c1 (stereo not drawn)	-0.04% (inactive)	
CCC1(C2CCN(Cc3cccnc3)CC2)NC(=O)N(CC2COc3ccccc3O2)C1=O (stereo not drawn)	-0.0745% (inactive)	
CCc1noc(C)c1C(=O)NCCN1Cc2cc(OC)ccc2OC(CC)C1 (stereo not drawn)	-0.237% (inactive)	
CCOC(=O)N1CCC(N2CCOc3ccc(CN4CCC(O)(c5cccnc5)CC4)cc3C2)CC1	0.385% (inactive)	
Cn1c(SCC(=O)Nc2cccc(O)c2)nnc1-c1ccc(S(=O)(=O)N2CCOCC2)cc1		14.1 µM (active)
O=S(=O)(NCCCN1CCOCC1)c1ccc(F)c(Cl)c1	4.27% (inactive)	
O=C(NCc1cc(C(F)(F)F)cc(C(F)(F)F)c1)C1CC(c2cccc(F)c2)=NO1 (stereo not drawn)	9.67% (inactive)	
CC(=O)c1ccc(NC(=O)C(C)NCc2ccc(Cl)cc2)cc1 (stereo not drawn)	0.227% (inactive)	
O=C(Nc1ccccc1C(F)(F)F)c1nc(S(=O)(=O)Cc2ccccc2F)ncc1Cl	3.33% (inactive)	
COc1ccc(CCNC(=O)CCCCn2c(=O)c3ccccc3n(Cc3ccccc3)c2=O)cc1OC	1.18% (inactive)	
COc1cc(=O)n2c(c1C(=O)N(C)Cc1nonc1C)CCN(C(=O)c1ccc(C)cc1C)CC2	-0.189% (inactive)	
O=C(c1cccnc1)N1CCN(S(=O)(=O)c2cccs2)CC1	0.0275% (inactive)	
CC(C)Cc1cc(C(=O)Nc2cc(Br)ccc2O)no1		44.7 µM (active)
CCOc1ccc2nc(N3CCCN(CCCn4cccn4)CC3)nc(C)c2c1	-0.633% (inactive)	
COc1ccc(C2=NOC(C(=O)NCc3ccco3)C2)cc1OC (stereo not drawn)		12.6 µM (active)
O=C(Nc1nnc(S(=O)(=O)N2CCCc3ccccc32)s1)c1cccc(F)c1	2.55% (inactive)	
COc1ccc(C)cc1N1C(=O)[C@@H]2C[C@H]1CN2Cc1cccc(OC)c1O	0.987% (inactive)	
O=C1CCN(Cc2ccc(-c3ccccc3)cc2)CCN1Cc1ccccn1	0.935% (inactive)	
Cc1cc(C)c(S(=O)(=O)NCCCN2CCOCC2)cc1Br	-1.42% [at 38.3 µM] (inactive)	
CCC1CN(CCNC(=O)c2ccsc2)Cc2cc(OC)ccc2O1 (stereo not drawn)	-0.839% (inactive)	
COc1ccccc1CNc1cc(-c2ccccc2CN(C)C)ncn1	0.0313% (inactive)	
COc1ccc2cc(-c3nc(Cl)c4c5c(sc4n3)CC(C)CC5)c(=O)oc2c1 (stereo not drawn)		15.8 µM (active)
